Screens as filed in PubChem BioAssay.
IL-1B inflam inh – qHTS for Inhibitors of Inflammasome Signaling: IL-1-beta AlphaLISA Primary Screen | 360,000 compounds, 4.7% hits | THP-1 LPS/ATP IL-1B secretion, AlphaLISA, 16 h; active compounds read low | activity change, % at 57.5 µM; in the data active = activity change below about -50%; inconclusive = mostly about -30% to -49%
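Secreted IL-1B measured by AlphaLISA bead assay after 16 h compound exposure of THP-1 cells; compounds (final up to 57.5 uM) added 1 h before LPS (250 ng/mL) and ATP (1.25 mM) stimulation; lower signal means less secretion.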
HT1080-NT tox – qHTS for induction of synthetic lethality in tumor cells producing 2HG: qHTS for the HT-1080-NT fibrosarcoma cell line | HT-1080-NT fibrosarcoma viability, CellTiter-Glo ATP luminescence, 48 h | Potency, µM (titrated, usually from 46.1 µM), for the others: at the top dose activity, negative = less viability, usual class: cytotoxic | 360,000 compounds, 1.6% hits | AID 686970, 2013;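 note: NT is the 2HG producing partner of a matched IDH1 knockdown line; potency is the fitted concentration of half-maximal effect; 0% = DMSO-treated cells and -100% = media-only wells without cells; nearly all actives have a fitted effect of over 55% in size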
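Toxicity toward the 2HG-producing NT line was scored as %Activity, normalised to DMSO and no-cell wells, from CellTiter-Glo luminescence after 48 hours' treatment.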
TDP1 cell noCPT – qHTS for Inhibitors of human tyrosyl-DNA phosphodiesterase 1 (TDP1): qHTS in cells in absence of CPT | Potency, µM (highest dose often 46.2 µM), for inactives: at the highest dose activity change, negative = growth inhibition, most hits filed as inhibitors | AID 686978, 2013 | DT40 Tdp1-/- hTDP1 cells, no CPT, ATP luminescence, 48 h | 420,000 compounds, 15% hits; note: potency is the fitted concentration of half-maximal effect; nearly all actives have a fitted effect of over 55% in size
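Camptothecin absent (DMSO only). Human TDP1-complemented DT40 knockout cells, 400 cells/well, 37 °C for minimum 48 hr; ATP measured via CellTiter-Glo, 30 min dark incubation, luminescence.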
HT1080 IDH1KD tx – qHTS for induction of synthetic lethality in tumor cells producing 2HG: qHTS for the HT-1080-IDH1KD cell line. HT-1080 IDH1 knockdown viability, ATP luminescence, 48 h. Potency, µM (series often up to 46.1 µM), inactives show at the top dose activity, negative = toxicity, most hits filed as cytotoxic. 360,000 compounds, 2% hits;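 note: potency is the fitted concentration of half-maximal effect; 0% = DMSO wells and -100% = cell-free medium wells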
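After a 2 h attachment period, IDH1KD HT-1080 cells took pin-transferred compound for 48 h at 37 °C; ATP-based luminescence after 10 min room-temperature reagent incubation reported viability.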
DT40 TDP1 CPT – qHTS for Inhibitors of human tyrosyl-DNA phosphodiesterase 1 (TDP1): qHTS in cells in presence of CPT. chicken DT40 Tdp1-/-;hTDP1 cells + 20 nM CPT, ATP luminescence, 48 h. Potency, µM (top dose mostly 46.2 µM), inactives show at the top dose activity change, negative = growth inhibition, hits mostly inhibitors. 420,000 compounds, 12% hits. AID 686979, 2013; note: potency is the fitted concentration of half-maximal effect; nearly all actives have a fitted effect of over 55% in size
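Cell growth measured by CellTiter-Glo luminescence after a minimum 48 h, 37 C compound exposure with 20 nM CPT in Tdp1-knockout DT40 cells stably expressing hTDP1, seeded 400/well; qHTS titration format.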
Starred values were filed as active, the others as inactive; ? = inconclusive; / = no result shown. In the library only some 19% were active in any assay of this set; here they are far more common. Unless noted, calls come from the whole dose curve; as a rule, active = well fitted curve in the direction sought with a large enough effect; inconclusive = small, poorly fitted or top-dose-only effect, or another doubt; inactive = no such curve, though single readings can be large; an effect the other way counts as inactive or inconclusive. Unless noted, % is set by controls: 0 for no effect and ±100 for the full control effect.

SMILES	IL-1B inflam inh	HT1080-NT tox	TDP1 cell noCPT	HT1080 IDH1KD tx	DT40 TDP1 CPT
COc1ccc(N2CCN(C(c3cccs3)C(C)NC(=O)C(=O)N3CCCC3)CC2)cc1 (stereo not drawn)	25.7	23.8%	?	4.6%	16.4µM*
O=C1c2ccccc2C(=O)c2c1ccc1c(=O)n(C3CCCCC3)[nH]c21	-11.5	-17.4%	23.1µM*	-14.4%	?
CCOC(=O)C1=C(COC(=O)c2cc(S(=O)(=O)N3CCOCC3)ccc2F)NC(=O)NC1C (stereo not drawn)	-95.5*	-5.1%	-6.2%	-1.9%	-20.0%
CCOC(=O)C1(C)CCCN1C(=O)c1ccc(C(=O)OC)cc1 (stereo not drawn)	16.7	20.0%	-26.7%	16.9%	-16.1%
O=c1c2ccccc2n(Cc2cccc(F)c2)c(=O)n1C1CCCC1	16.0	-18.0%	23.1µM*	-8.2%	?
O=C(COC(=O)CCC1CCCC1)Nc1ccc(F)cc1	-10.0	2.0%	-6.7%	11.4%	-20.8%
COc1ccc(C(C(=O)Nc2ccc3c(c2)OCO3)N(C)C(=O)Cc2c[nH]c3ccccc23)cc1 (stereo not drawn)	-58.2*	?	?	?	18.4µM*
COc1ccccc1CCCNC(=O)C1CCC(=O)N(Cc2ccccc2F)C1 (stereo not drawn)	-2.3	1.0%	?	-9.7%	?
CCNC(=O)NC(=O)COC(=O)c1ccccc1SCC(=O)NC(=O)NCC	40.4	-7.2%	14.6µM*	29.1µM*	20.6µM*
Cc1nn(-c2ccccc2)c2c1CC(=O)Nc1ccccc1-2	26.9	?	0.82µM*	?	0.651µM*
Cc1ccc(-c2noc(CCCC(=O)N3CCOCC3)n2)cc1	21.5	-1.2%	-29.2%	1.8%	-21.6%
CCCCCCSc1ccc([C@@H]2[C@H]3C(=O)N(CC)C(=O)[C@H]3[C@]3(C(=O)OC)CCCN23)cc1	-1.5	-0.8%	?	-13.7%	20.6µM*
O=C(Nc1ccc(S(=O)(=O)Nc2cnc3ccccc3n2)cc1)c1ccc(Cl)c([N+](=O)[O-])c1	-3.6	-12.5%	?	-0.1%	?
CCCN(C(=O)Cn1ncc2c1-c1ccccc1OC2)c1cccc(C)c1	/	/	16.4µM*	/	?
Cc1cc(C)n(CCN(C)C(=O)C2CCC(=O)N(CCc3cccc(F)c3)C2)n1 (stereo not drawn)	2.6	7.4%	8.0%	-1.3%	-9.7%
CC1Cc2nc(SCC(N)=O)n(Cc3ccccc3)c(=O)c2S1 (stereo not drawn)	-11.3	-4.2%	-20.7%	-1.5%	-1.9%
Cc1nc(NC(=O)CCN2C(=O)C3CC=CCC3C2=O)sc1C (stereo not drawn)	-8.0	3.1%	2.0%	2.6%	-5.7%
COc1ccc(-c2nn(-c3ccccc3)cc2/C=C/C(=O)NCCCn2ccnc2)cc1OC	?	-14.6%	14.6µM*	?	-30.0%
COc1ccc(C)cc1NC(=O)N(C(C)C)C1CCN(C(C)=O)CC1	/	/	0.7%	/	18.2%
COc1ccc(NC(=O)C2CCN(S(=O)(=O)c3cn(C)nc3C)CC2)cc1	26.2	18.8%	-12.2%	10.6%	-8.0%
Cc1cc2nc(-c3ccc(SCc4ccccc4C#N)nc3)[nH]c2cc1C	?	?	15.8µM*	-25.4%	?
COCCCN(C(=O)CCOc1ccc(C)cc1)c1c(N)n(Cc2ccccc2)c(=O)[nH]c1=O	-5.2	-1.3%	3.2%	-1.5%	2.2%
COc1ccc(-c2nc(-c3ccccn3)no2)cc1	-1.5	8.2µM*	?	9.2µM*	14.6µM*
CCCC(=O)Nc1ccc(-c2csc(-c3cccnc3)n2)cc1	-29.8	5.2%	16.4µM*	3.3%	?
COc1ccccc1OCc1cc(C(=O)N2CC3C[C@@H]4CC2C[C@H](C3)C4)no1	0.0	-5.6%	13µM*	-4.8%	11.6µM*
SMILES	IL-1B inflam inh	HT1080-NT tox	TDP1 cell noCPT	HT1080 IDH1KD tx	DT40 TDP1 CPT
COC(=O)C1=CN(c2ccc(Oc3ccccc3)cc2)C(N)=C(C#N)C1c1cccc(F)c1 (stereo not drawn)	-0.1	-24.4%	8.2µM*	-29.4%	?
O=C(CSc1nnnn1C1CCCCC1)Nc1nc2c(s1)CCCC2	12.5	0.0%	20.6µM*	-0.1%	14.6µM*
OCCN1CCN(CC(O)COC(c2ccc(F)cc2)c2ccc(F)cc2)CC1 (stereo not drawn)	-78.6*	0.4%	-21.1%	6.4%	2.8%
CC(C)=C(C)c1cc2nc(NCCCN(C)C)n(C)c(=O)c2s1	-25.7	-25.9%	-21.7%	?	0.2%
COc1ccccc1N1CCN(C(=O)c2cccc(C(=O)N3CCN(c4ccccc4OC)CC3)c2)CC1	-6.2	-3.4%	?	-6.4%	?
CC(=O)NC(CC(=O)NC(C)c1ccc(Cl)cc1Cl)c1ccccc1 (stereo not drawn)	27.2	-3.7%	-13.1%	4.4%	13.4%
Cc1nc(NCCNC(=O)c2ccco2)c2c(C)c(C)sc2n1	27.2	0.6%	20.6µM*	0.0%	?
CCOc1ccc(OCC)c(NC(=O)c2cc(S(=O)(=O)N3CCc4ccccc43)cn2C)c1	/	/	?	/	-29.0%
CSc1ncccc1C(=O)N1CCCC(N2CCN(c3ccccc3C)CC2)C1 (stereo not drawn)	0.7	-17.2%	9.2µM*	-12.2%	16.4µM*
CC(C)(C)OC(=O)N(Cc1ccccc1)Cc1ccccc1OCc1cccc(NC(=O)C2CC2)c1	0.0	-9.2%	?	?	?
CCCCCSc1nc2c(cnn2-c2ccc(F)cc2)c(=O)[nH]1	24.5	27.5%	23.1µM*	10.5%	?
CCSc1nnc(N2C(=O)c3ccc(C(=O)c4ccc(C(=O)O)cc4)cc3C2=O)s1	9.9	10.6%	16.6%	13.5%	5.6%
COc1ccc(N2CCN(C(c3cccs3)C(C)NS(=O)(=O)c3ccccc3)CC2)cc1 (stereo not drawn)	-3.6	3.8%	13µM*	-10.4%	20.6µM*
CCOC(=O)c1cccc(-n2c(C)cc(C=O)c2C)c1	15.5	-2.1%	-29.6%	-9.3%	-3.0%
COc1ccccc1-c1nnc(SC(C)C(=O)O)n1-c1ccccc1 (stereo not drawn)	33.8	6.4%	1.1%	5.5%	6.3%
